In PubChem BioAssay (NCI) one finds growth data, which are given here for 40 molecules.

About 83,000 compounds went through this panel and 20% of them were active in at least one assay; those are over-represented in the sample as a whole.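 Each cell line was grown in a 96-well plate and treated with one concentration of compound for 48 hours. Values below 10 were considered active.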 Active and inactive are the calls of the source.

One test concerns UACC-62 melanoma. The experiment in a line: NCI-60 one-dose screen, 48 h (100 = growth as untreated, 0 = no growth, -100 = all killed). Conditions: 10 µM unless noted.
Regarding `O=C1Nc2ccc(Cl)cc2/C1=C/c1cccs1`, the growth is 86% (inactive).

On to `CCOc1cc(/C=C/C(=O)C(C(=O)/C=C/c2ccc(OC(=O)CNc3nc4ccccc4[nH]3)c(OCC)c2)C(=O)CNc2nc3ccccc3[nH]2)ccc1OC(=O)CNc1nc2ccccc2[nH]1`, for which the growth was -61.4% (active).

Take `NS(=O)(=O)N(c1cc(C(F)(F)F)cc(C(F)(F)F)c1)C1CCN(Cc2ccc(C(F)(F)F)cc2)CC1`: the growth was 24.3% (inactive).

On to `CCCCCCCSc1ncnc2[nH]ncc12`, for which the growth is 76.6% (inactive).

Turning to `CO[C@H]1/C=C/O[C@@]2(C)Oc3c(C)c(O)c4c(O)c(c(/C=N/N5C(C)CN(Cc6ccc(C#N)cc6)CC5C)c(O)c4c3C2=O)NC(=O)/C(C)=C\C=C\[C@H](C)[C@H](O)[C@@H](C)[C@@H](O)[C@@H](C)[C@H](OC(C)=O)[C@@H]1C` (stereo not given in full), the growth was 3.13% (active).

With `COc1cccc(C2=NN(C(C)=O)C(c3cc(OC)c(OC)c(OC)c3)C2)c1` (stereo not given), the growth is 51.7% (inactive).

`COc1c(O)cc2c(c1CC=C(C)C)OC(=O)c1c(cc(O)c(CC=C(C)C)c1O)O2`: the growth was 67.2% (inactive).

Regarding `O=CN1N=C(c2ccc(Nc3ccnc4cc(Cl)ccc34)cc2)CC1c1ccc(Cl)cc1` (stereo not given), the growth was 28.7% (inactive).

Take `CCOC1Oc2ccccc2C(=O)/C1=N/c1nccs1` (stereo not given): the growth was 78.7% (inactive).

On to `NC(=O)NC1(C(=O)O)CCCC1`, for which the growth is 115% (inactive).

On to `O=c1ccn(C2CC=C(CO)O2)c(=O)[nH]1` (stereo not given), for which the growth is 91.7% (inactive).

`CC1CN(/N=C/c2ccc([N+](=O)[O-])o2)C(=N)O1` (stereo not given): the growth is 92.7% (inactive).

With `N/C(=N\c1nc2ccccc2s1)NC(=O)Nc1ccccc1Cl`, the growth was 26.7% (inactive).

With `O=Cc1ccccc1C(=O)O`, the growth was 100% (inactive).

As for `O=c1[nH]cc(Nc2cc(Cl)c3nonc3c2[N+](=O)[O-])c(=O)[nH]1`, the growth is 94.9% (inactive).

Turning to `Nc1nc(Nc2ccccc2SSc2ccccc2Nc2nc(N)nc(-c3cccc(Cl)c3)n2)nc(-c2cccc(Cl)c2)n1`, the growth is 86.2% (inactive).

In the case of `CCCCCCCCCCCCC1CCCC(C)C1` (stereo not given), the growth is 102% (inactive).

As to `COc1ccc(-n2cnc3cc(C(=O)N4CCCCC4)ccc32)cc1`, the growth was 101% (inactive).

In the case of `COc1ccc2nc(N/N=C(\C)c3ccccn3)cc(C)c2c1`, the growth was -44.2% (active).

As to `COc1cc(C(=O)c2cc3c(cc2C)OCO3)cc(OC)c1OC`, the growth was 32.7% (inactive).

In the case of `NC(=N\N=C/Cc1ccccc1)/C(N)=N\N=C\Cc1ccccc1`, the growth is 96.1% (inactive).

Regarding `CCSc1nc(-c2cccs2)n2nc(-c3ccco3)cc2n1`, the growth is 85.2% (inactive).

With `COc1ccc2c(c1)[n+](=O)c(C(=O)/C=C/c1cc(OC)c(OC)c(OC)c1)c(C)n2[O-]`, the growth is 64.7% (inactive).

As for `O=C(CNC(=O)c1cccc2ccccc12)Nc1ccccc1Oc1cccc(O)c1`, the growth was 44.9% [5 µM] (inactive).

As to `CN1C(=O)C(C2=NN(C=O)C(c3ccc(F)cc3)C2)C(=O)N(C)C1=O` (stereo not given), the growth was 100% (inactive).

Turning to `Cc1ncc(C(=O)Nc2ccc(CN3CCN(C)CC3)c(C(F)(F)F)c2)cc1C#Cc1cncc2ncccc12`, the growth was 40.7% (inactive).

Regarding `O=C1C=CC(=O)N1c1ccccc1N1C(=O)C=CC1=O`, the growth was 87.4% (inactive).

`N#Cc1c(-c2ccccc2)cc(-c2ccccc2)n(CCCCCCC(=O)O)c1=O`: the growth is 90.7% (inactive).

`COc1ccc(C2CC(c3ccc4c(c3)OCO4)=NN2C=O)cc1` (stereo not given): the growth was 82.1% (inactive).

Consider `O=C(O)C1CCN(S(=O)(=O)c2ccc(-c3ccccc3)cc2)CC1`, for which the growth was 94.5% (inactive).

As for `CC[C@@H](C)/C=C(C)/C=C/C(=O)c1c(O)c(-c2ccc(O)cc2)cn(OC2CC(=O)CCC(C)OC(=O)CC2O)c1=O` (stereo not given in full), the growth is -13.1% (active).

`CCCCCCCCN(CCO)CCCCCCCC`: the growth was 109% (inactive).

For `O=C(Nc1ccc2c(c1)C(=O)c1ccccc1-2)c1ccccc1`, the growth was 90.2% (inactive).

On to `CN(C)CCCNc1nn2c(=O)c3ccccc3nc2c2ccccc12`, for which the growth is 67.3% (inactive).

With `CCN(CC)CCNCC(=O)Oc1ccc(/C=C/C(=O)CC(=O)/C=C/c2ccc(OC(=O)CNCCN(CC)CC)c(OC)c2)cc1OC`, the growth is 15.4% (inactive).

As for `Nc1c(C(=O)Nc2cccc(Cl)c2)sc2nc3c(cc12)C(O)CCC3` (stereo not given), the growth was 44.6% (inactive).

On to `N#CC1c2ccccc2C=CN1C(=O)N(c1ccccc1)c1ccccc1` (stereo not given), for which the growth is 61.2% (inactive).

In the case of `C=C1CCC2C3(C)COC(c4ccccc4)OC3CCC2(C)C1C/C=C1/C(=O)OCC1OC(C)=O` (stereo not given), the growth was 90.2% (inactive).

Regarding `O=C1CNc2cc(Cl)ccc2N1`, the growth is 101% (inactive).

As to `COCCOCCOCCOCCOc1ccc2c(c1)C(=O)c1nc3ncccc3c(=O)n1-2`, the growth is -97.2% (active).

The next test relates to LOX IMVI melanoma. Described as above. The conditions noted are these: 10 µM unless noted.
As for `O=C1Nc2ccc(Cl)cc2/C1=C/c1cccs1`, the growth is 86.7% (inactive).

Take `CCOc1cc(/C=C/C(=O)C(C(=O)/C=C/c2ccc(OC(=O)CNc3nc4ccccc4[nH]3)c(OCC)c2)C(=O)CNc2nc3ccccc3[nH]2)ccc1OC(=O)CNc1nc2ccccc2[nH]1`: the growth was -98.5% (active).

Regarding `NS(=O)(=O)N(c1cc(C(F)(F)F)cc(C(F)(F)F)c1)C1CCN(Cc2ccc(C(F)(F)F)cc2)CC1`, the growth is 23.5% (inactive).

Consider `CCCCCCCSc1ncnc2[nH]ncc12`, for which the growth was 65.9% (inactive).

On to `CO[C@H]1/C=C/O[C@@]2(C)Oc3c(C)c(O)c4c(O)c(c(/C=N/N5C(C)CN(Cc6ccc(C#N)cc6)CC5C)c(O)c4c3C2=O)NC(=O)/C(C)=C\C=C\[C@H](C)[C@H](O)[C@@H](C)[C@@H](O)[C@@H](C)[C@H](OC(C)=O)[C@@H]1C` (stereo not given in full), for which the growth is 52.5% (inactive).

Take `COc1cccc(C2=NN(C(C)=O)C(c3cc(OC)c(OC)c(OC)c3)C2)c1` (stereo not given): the growth was 48.6% (inactive).

As to `COc1c(O)cc2c(c1CC=C(C)C)OC(=O)c1c(cc(O)c(CC=C(C)C)c1O)O2`, the growth was -27.5% (active).

As for `O=CN1N=C(c2ccc(Nc3ccnc4cc(Cl)ccc34)cc2)CC1c1ccc(Cl)cc1` (stereo not given), the growth is 32% (inactive).

`CCOC1Oc2ccccc2C(=O)/C1=N/c1nccs1` (stereo not given): the growth is 85.2% (inactive).

Consider `NC(=O)NC1(C(=O)O)CCCC1`, for which the growth is 103% (inactive).

In the case of `O=c1ccn(C2CC=C(CO)O2)c(=O)[nH]1` (stereo not given), the growth is 94% (inactive).

`CC1CN(/N=C/c2ccc([N+](=O)[O-])o2)C(=N)O1` (stereo not given): the growth was 95.4% (inactive).

As for `N/C(=N\c1nc2ccccc2s1)NC(=O)Nc1ccccc1Cl`, the growth was 36.2% (inactive).

As to `O=Cc1ccccc1C(=O)O`, the growth was 101% (inactive).

Take `O=c1[nH]cc(Nc2cc(Cl)c3nonc3c2[N+](=O)[O-])c(=O)[nH]1`: the growth is 95% (inactive).

On to `Nc1nc(Nc2ccccc2SSc2ccccc2Nc2nc(N)nc(-c3cccc(Cl)c3)n2)nc(-c2cccc(Cl)c2)n1`, for which the growth is 61.7% (inactive).

Consider `CCCCCCCCCCCCC1CCCC(C)C1` (stereo not given), for which the growth was 99.7% (inactive).

With `COc1ccc(-n2cnc3cc(C(=O)N4CCCCC4)ccc32)cc1`, the growth is 97.9% (inactive).

Turning to `COc1ccc2nc(N/N=C(\C)c3ccccn3)cc(C)c2c1`, the growth is -99.1% (active).

In the case of `COc1cc(C(=O)c2cc3c(cc2C)OCO3)cc(OC)c1OC`, the growth was 19.7% (inactive).

For the molecule `NC(=N\N=C/Cc1ccccc1)/C(N)=N\N=C\Cc1ccccc1`, the growth was 96.8% (inactive).

`CCSc1nc(-c2cccs2)n2nc(-c3ccco3)cc2n1`: the growth is 92% (inactive).

As to `COc1ccc2c(c1)[n+](=O)c(C(=O)/C=C/c1cc(OC)c(OC)c(OC)c1)c(C)n2[O-]`, the growth is 55.1% (inactive).

For the molecule `O=C(CNC(=O)c1cccc2ccccc12)Nc1ccccc1Oc1cccc(O)c1`, the growth is 33.4% [5 µM] (inactive).

Turning to `CN1C(=O)C(C2=NN(C=O)C(c3ccc(F)cc3)C2)C(=O)N(C)C1=O` (stereo not given), the growth was 90.4% (inactive).

`Cc1ncc(C(=O)Nc2ccc(CN3CCN(C)CC3)c(C(F)(F)F)c2)cc1C#Cc1cncc2ncccc12`: the growth is 10.8% (inactive).

With `O=C1C=CC(=O)N1c1ccccc1N1C(=O)C=CC1=O`, the growth is 97.2% (inactive).

Turning to `N#Cc1c(-c2ccccc2)cc(-c2ccccc2)n(CCCCCCC(=O)O)c1=O`, the growth was 89.2% (inactive).

As to `COc1ccc(C2CC(c3ccc4c(c3)OCO4)=NN2C=O)cc1` (stereo not given), the growth was 95.4% (inactive).

For the molecule `O=C(O)C1CCN(S(=O)(=O)c2ccc(-c3ccccc3)cc2)CC1`, the growth is 103% (inactive).

Consider `CC[C@@H](C)/C=C(C)/C=C/C(=O)c1c(O)c(-c2ccc(O)cc2)cn(OC2CC(=O)CCC(C)OC(=O)CC2O)c1=O` (stereo not given in full), for which the growth was 2.2% (active).

For `CCCCCCCCN(CCO)CCCCCCCC`, the growth is 102% (inactive).

Turning to `O=C(Nc1ccc2c(c1)C(=O)c1ccccc1-2)c1ccccc1`, the growth is 73.2% (inactive).

For `CN(C)CCCNc1nn2c(=O)c3ccccc3nc2c2ccccc12`, the growth was 33.8% (inactive).

With `CCN(CC)CCNCC(=O)Oc1ccc(/C=C/C(=O)CC(=O)/C=C/c2ccc(OC(=O)CNCCN(CC)CC)c(OC)c2)cc1OC`, the growth was -66.5% (active).

For `Nc1c(C(=O)Nc2cccc(Cl)c2)sc2nc3c(cc12)C(O)CCC3` (stereo not given), the growth is 48.1% (inactive).

As to `N#CC1c2ccccc2C=CN1C(=O)N(c1ccccc1)c1ccccc1` (stereo not given), the growth was 35.6% (inactive).

As for `C=C1CCC2C3(C)COC(c4ccccc4)OC3CCC2(C)C1C/C=C1/C(=O)OCC1OC(C)=O` (stereo not given), the growth is 12.3% (inactive).

Turning to `O=C1CNc2cc(Cl)ccc2N1`, the growth is 101% (inactive).

`COCCOCCOCCOCCOc1ccc2c(c1)C(=O)c1nc3ncccc3c(=O)n1-2`: the growth is -87.7% (active).
